Reference: PubChem BioAssay (NCI)
This is part of a sample that, as a whole, favours compounds with a hit. Of some 83,000 tested, about 20% had one in any assay.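 Single-concentration screen, 48 h exposure, 96-well plates. Endpoint: percent growth. Below 10 = active.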 The source made the active and inactive calls.

What was measured:
Experiment in all cases: NCI-60 one-dose screen, 48 h (100 = growth as untreated, 0 = no growth, -100 = all killed)
Conditions in all cases: 10 µM unless noted
SK-MEL-2 melanoma = tested on: SK-MEL-2 melanoma
EKVX NSCLC = tested on: EKVX NSCLC
SN12C renal = tested on: SN12C renal
UO-31 renal = tested on: UO-31 renal
TK-10 renal = tested on: TK-10 renal
ACHN renal = tested on: ACHN renal
CAKI-1 renal = tested on: CAKI-1 renal
A498 renal = tested on: A498 renal
CCRF-CEM leukemia = tested on: CCRF-CEM leukemia
MOLT-4 leukemia = tested on: MOLT-4 leukemia

Measured: growth

COc1ccc(SC2c3cc(OC)ccc3Oc3nc(N)c(C#N)c(N)c32)cc1 (stereo not given)
inactive: SK-MEL-2 melanoma 94.5% | EKVX NSCLC 76.3% | SN12C renal 73.7% | UO-31 renal 39.7% | TK-10 renal 110% | ACHN renal 76.3% | CAKI-1 renal 79.1% | A498 renal 107% | MOLT-4 leukemia 55.4%
active: CCRF-CEM leukemia 4.16%

FC(F)(F)c1cc2c(Cl)ncnc2n1CCN1CCCCC1
active: SK-MEL-2 melanoma -16% | UO-31 renal -96.3% | ACHN renal -22.5% | CCRF-CEM leukemia 4.18% | MOLT-4 leukemia -14.3%
inactive: EKVX NSCLC 72% | SN12C renal 59.7% | TK-10 renal 105% | CAKI-1 renal 21.3% | A498 renal 113%

Cc1ccc2c(c1)nc(-c1ccccc1)n2CC(=O)N=Nc1c(O)[nH]c2ccc(Cl)cc12
active: SK-MEL-2 melanoma -75.4% | EKVX NSCLC -31.9% | SN12C renal -77.9% | UO-31 renal -89.6% | TK-10 renal -15.1% | ACHN renal -89.5% | CAKI-1 renal -42.6% | A498 renal -71.1% | CCRF-CEM leukemia 4.22% | MOLT-4 leukemia -20.3%

c1n[nH]cc1-c1nc2ccc3[nH]ncc3c2c2c1CC1(CCOCC1)CC2
active: CAKI-1 renal 4.86% | A498 renal -3.86%
inactive: SK-MEL-2 melanoma 24.5% | EKVX NSCLC 55.3% | SN12C renal 28.8% | UO-31 renal 55.4% | TK-10 renal 29.2% | ACHN renal 22.1% | CCRF-CEM leukemia 19.3% | MOLT-4 leukemia 22.2%

N#Cc1c(NC(=O)N2CCOCC2)n(-c2ccc(OC(F)(F)F)cc2)c2cc(F)ccc12
inactive: SK-MEL-2 melanoma 94% | EKVX NSCLC 90.1% | SN12C renal 93.5% | UO-31 renal 104% | TK-10 renal 113% | ACHN renal 93.2% | CAKI-1 renal 88.9% | A498 renal 177% | CCRF-CEM leukemia 85.5% | MOLT-4 leukemia 68.7%

O=CNc1cccc(-n2cnc3cc(-c4ccc(O)cc4)ccc32)c1
inactive: SK-MEL-2 melanoma 79.2% | EKVX NSCLC 71.5% | SN12C renal 22.9% | UO-31 renal 10.3% | TK-10 renal 79.3% | ACHN renal 16.9% | CAKI-1 renal 42.2% | A498 renal 147% | CCRF-CEM leukemia 23% | MOLT-4 leukemia 27.7%

CC1=NN(C2=NC(=O)C(CC(=O)Nc3ccccc3C(F)(F)F)S2)C(c2ccc(N(C)C)cc2)C1 (stereo not given)
inactive: SK-MEL-2 melanoma 65.2% | EKVX NSCLC 48.5% | SN12C renal 46.5% | UO-31 renal 41.6% | TK-10 renal 71.5% | ACHN renal 35.8% | CAKI-1 renal 71% | A498 renal 79.2% | CCRF-CEM leukemia 36.9% | MOLT-4 leukemia 28.4%

Fc1ccc(F)c(CNc2nc(SCCN3CCOCC3)nc3c2cnn3CC(Cl)c2ccc(Br)cc2)c1 (stereo not given)
inactive: EKVX NSCLC 45.1% | SN12C renal 28.9% | TK-10 renal 44.8% | ACHN renal 10.6% | CAKI-1 renal 26.7% | A498 renal 64.8% | CCRF-CEM leukemia 11.1%
active: SK-MEL-2 melanoma 5.82% | UO-31 renal 9.3% | MOLT-4 leukemia -22.6%

Cc1cc(N=C(N)c2ccccc2)ccc1OCCCCCCCCn1ccnc1
active: SK-MEL-2 melanoma -28.2% | UO-31 renal -30.2% | ACHN renal 9.56%
inactive: EKVX NSCLC 20.7% | SN12C renal 12.7% | TK-10 renal 32.9% | CAKI-1 renal 20.2% | A498 renal 64.6% | CCRF-CEM leukemia 12.3% | MOLT-4 leukemia 14.1%

CC(C)(C)OC(=O)N1C/C(=C\c2ccc(F)cc2)C(=O)/C(=C/c2ccc(F)cc2)C1
inactive: TK-10 renal 10% | A498 renal 97%
active: SK-MEL-2 melanoma -36.4% | EKVX NSCLC -52.6% | SN12C renal -93.7% | UO-31 renal -73.5% | ACHN renal -100% | CAKI-1 renal -37.4% | CCRF-CEM leukemia -6.19% | MOLT-4 leukemia -7.57%

Fc1ccc(N2CC(Cn3c(C(F)(F)F)cc4c(Cl)ncnc43)C2)c(F)c1
active: SK-MEL-2 melanoma -78.1% | SN12C renal -29.1% | UO-31 renal -92% | CCRF-CEM leukemia -38.5% | MOLT-4 leukemia -61.3%
inactive: EKVX NSCLC 72.4% | TK-10 renal 104% | ACHN renal 41.8% | CAKI-1 renal 71.7% | A498 renal 130%

CC1=C(C(=O)Nc2ccccc2)C(c2ccc3ccccc3c2)n2c(nc3ccccc32)N1 (stereo not given)
inactive: SK-MEL-2 melanoma 106% | EKVX NSCLC 85% | SN12C renal 14.4% | UO-31 renal 75% | TK-10 renal 116% | ACHN renal 52.7% | CAKI-1 renal 60.9% | A498 renal 134% | CCRF-CEM leukemia 11.1% | MOLT-4 leukemia 12.7%

CN(C)c1nc(NCCNS(=O)(=O)c2ccc(C(=O)/C=C/c3ccc(Cl)cc3)cc2)nc(N2CCOCC2)n1
active: UO-31 renal -61% | CAKI-1 renal -61.2% | CCRF-CEM leukemia 3.45% | MOLT-4 leukemia 3.71%
inactive: SK-MEL-2 melanoma 68.9% | EKVX NSCLC 49.6% | SN12C renal 53.4% | TK-10 renal 62.5% | ACHN renal 21.8% | A498 renal 87.6%

CC(C)C[C@H](NC(=O)CNC(=O)C[C@H]1O[C@@H]2OC3(C)CC[C@H]4[C@H](C)CC[C@@H]([C@H]1C)[C@@]24O3)B(O)O
active: SK-MEL-2 melanoma -61.9% | SN12C renal -39.2% | ACHN renal 6.33% | CCRF-CEM leukemia -12.4% | MOLT-4 leukemia 7.31%
inactive: EKVX NSCLC 27.3% | UO-31 renal 10.5% | TK-10 renal 12.1% | CAKI-1 renal 15.8% | A498 renal 21.1%

O=C1Nc2cc(-c3ccc(NS(=O)(=O)c4ccc(C(F)(F)F)cc4)cc3)ccc2/C1=C/c1ccc[nH]1
active: SN12C renal 4.64% | MOLT-4 leukemia 6.52%
inactive: SK-MEL-2 melanoma 22.5% | EKVX NSCLC 19.5% | UO-31 renal 31.1% | TK-10 renal 32.5% | ACHN renal 31.1% | CAKI-1 renal 32.9% | A498 renal 28.9% | CCRF-CEM leukemia 18.5%

C=CCn1c(O)c(N=Nc2nc(-c3cc4ccccc4oc3=O)cs2)c2ccccc21
inactive: SK-MEL-2 melanoma 64.4% | EKVX NSCLC 55.7% | SN12C renal 90.7% | UO-31 renal 101% | TK-10 renal 90.9% | ACHN renal 78.4% | CAKI-1 renal 94.3% | A498 renal 137% | CCRF-CEM leukemia 35.8% | MOLT-4 leukemia 98.3%

COc1ccc2[nH]cc(-c3cc4nc(-c5cn(C)c6ncc(Br)cc56)cc(N)n4n3)c2c1
active: SK-MEL-2 melanoma -34.7% | EKVX NSCLC -82.7% | SN12C renal -83.2% | UO-31 renal -69.1% | TK-10 renal -42.5% | ACHN renal -97.6% | CAKI-1 renal -86.1% | A498 renal -51% | CCRF-CEM leukemia -31% | MOLT-4 leukemia -27.5%

O=C(N/N=C/c1ccc(-c2cccc([N+](=O)[O-])c2)s1)c1[nH]c2ccc(Br)cc2c1-c1ccccc1
inactive: SK-MEL-2 melanoma 84.4% | EKVX NSCLC 94.7% | SN12C renal 91.4% | UO-31 renal 82.1% | TK-10 renal 101% | ACHN renal 87.3% | CAKI-1 renal 90.4% | A498 renal 132% | CCRF-CEM leukemia 91% | MOLT-4 leukemia 69.3%

O=C(O)CC1S/C(=N/N=C/c2nc3ccccc3s2)NC1=O (stereo not given)
inactive: SK-MEL-2 melanoma 116% | EKVX NSCLC 54.7% | SN12C renal 101% | UO-31 renal 52.7% | TK-10 renal 104% | ACHN renal 78.3% | CAKI-1 renal 77.3% | A498 renal 155% | CCRF-CEM leukemia 93% | MOLT-4 leukemia 95.2%

CC(=O)Nc1ccc(S(=O)(=O)Nc2ccc(-c3ccc4c(c3)NC(=O)/C4=C\c3ccc[nH]3)cc2)cc1
inactive: SK-MEL-2 melanoma 93.8% | EKVX NSCLC 55.6% | SN12C renal 100% | UO-31 renal 73.1% | TK-10 renal 69.3% | ACHN renal 75.5% | CAKI-1 renal 76.7% | A498 renal 139% | CCRF-CEM leukemia 80.2% | MOLT-4 leukemia 71.6%

CS(=O)(=O)Nc1cccc(-n2cnc3cc(-c4ccc(O)cc4)ccc32)c1
inactive: SK-MEL-2 melanoma 27.2% | EKVX NSCLC 51.6% | SN12C renal 41.1% | UO-31 renal 44.3% | TK-10 renal 93% | ACHN renal 49.7% | CAKI-1 renal 30.6% | A498 renal 149% | CCRF-CEM leukemia 22.2% | MOLT-4 leukemia 24.4%

Clc1ccccc1Nc1nnc(-c2c[nH]c3ccccc23)o1
inactive: EKVX NSCLC 18.7% | SN12C renal 26.6% | UO-31 renal 33.1% | TK-10 renal 69% | ACHN renal 39.9% | CAKI-1 renal 32.7% | A498 renal 113%
active: SK-MEL-2 melanoma -2.89% | CCRF-CEM leukemia 9.07% | MOLT-4 leukemia 5.42%

O=C(Cc1c(-c2ccccc2[N+](=O)[O-])n(-c2ncnc3c2c(-c2ccccc2)c(-c2ccccc2)n3Cc2ccccc2)[nH]c1=O)c1ccc(Cl)c(Cl)c1
inactive: EKVX NSCLC 14.6% | SN12C renal 12.6% | UO-31 renal 41.7% | TK-10 renal 38.5% | ACHN renal 25.4% | A498 renal 56.1% | CCRF-CEM leukemia 13.2% | MOLT-4 leukemia 24.1%
active: SK-MEL-2 melanoma -22.4% | CAKI-1 renal 9.03%

O=C(N/N=C/c1ccc(Cl)cc1)c1ccc(OCc2nc3ccc(Cl)cc3[nH]2)cc1
inactive: SK-MEL-2 melanoma 47.7% | EKVX NSCLC 32.1% | SN12C renal 30.4% | UO-31 renal 11.1% | TK-10 renal 12.4% | ACHN renal 28.6% | CAKI-1 renal 73.6% | A498 renal 129% | CCRF-CEM leukemia 66.7% | MOLT-4 leukemia 15%
